Mito fusion yeast: qHTS Assay for Small Molecule Inhibitors of Mitochondrial Division or Activators of Mitochondrial Fusion | S. cerevisiae fusion-defective mutant growth rescue, CellTiterGlo 48 h | hit rate 0.23% among 320,000 | Potency, µM (doses to about 46.1 µM), usual class: activators; note: nearly all actives have a fitted effect of over 45% in size
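S. cerevisiae fusion-defective temperature-sensitive mutants (e.g. fzo1-1, mgm1-5) grown 48 h at 37C in YPEG (ethanol/glycerol non-fermentable) medium with 23 nl compound per well; growth rescue read as CellTiterGlo luminescence.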
BCR signal inh: qHTS Assay to Find Inhibitors of Chronic Active B-Cell Receptor Signaling. ABC-DLBCL IkBa-CBG/CBR reporter, luminescence ratio, 4 h. AID 493014, 2011. hit rate 0.05% among 340,000. Potency, µM (highest dose often 46.1 µM), actives largely listed as inhibitors; active = well fitted inhibition curve with a large enough effect in the signal ratio, with a control signal flat, not every such curve was filed as active; inconclusive = small, poorly fitted or top-dose-only effect, or effect the other way, or a change in a side signal; the % refers to the signal ratio
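TMD8 human ABC-DLBCL cells with doxycycline-inducible IκBα–green luciferase fusion and unfused red luciferase, in 0.5% FBS medium; compounds up to 46 uM, 4 h at 37C. Green/red luminescence ratio, filter-overlap corrected, fitted to concentration-response curves.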
Gal4-VP16 FLuc: VP16 counterscreen qHTS for inhibitors of ROR gamma transcriptional activity | Potency, µM (doses to about 53.6 µM), actives largely listed as inhibitors | AID 2546, 2010 | hit rate 3.5% among 310,000 | Drosophila S2 Gal4-VP16 UAS-luciferase, luminescence, 20 h;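 note: Gal4-VP16 expression switched on by copper sulfate through the metallothionein promoter; nearly all actives have a fitted effect of over 50% in size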
Integrin act MD: qHTS for Activators of Integrin-Mediated Alleviation for Muscular Dystrophy | alpha7betagal myoblasts, beta-gal FDG fluorescence, 48 h | Potency, µM (top dose mostly 38.3 µM), actives largely listed as activators | hit rate 0.064% among 350,000 | AID 624291, 2012; note: nearly all actives have a fitted effect of over 60% in size
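alpha7betagal+/- myoblasts (passage 13, 250/well) treated 48 h at 37C with compounds at 1:260 dilution of DMSO stock. Lysed, then beta-galactosidase activity read as FDG fluorescence (ex 480/em 540) after 30 min, with pre-read for autofluorescence.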
RORg inh: qHTS for inhibitors of ROR gamma transcriptional activity. hit rate 5.4% among 310,000. AID 2551, 2010. Potency, µM (doses to about 53.6 µM), usual class: inhibitors. Drosophila S2 Gal4-RORgamma UAS-luciferase reporter, 20 h; note: nearly all actives have a fitted effect of over 60% in size
Target sequence (P51450 whole entry, looked up, the tested form may be a part): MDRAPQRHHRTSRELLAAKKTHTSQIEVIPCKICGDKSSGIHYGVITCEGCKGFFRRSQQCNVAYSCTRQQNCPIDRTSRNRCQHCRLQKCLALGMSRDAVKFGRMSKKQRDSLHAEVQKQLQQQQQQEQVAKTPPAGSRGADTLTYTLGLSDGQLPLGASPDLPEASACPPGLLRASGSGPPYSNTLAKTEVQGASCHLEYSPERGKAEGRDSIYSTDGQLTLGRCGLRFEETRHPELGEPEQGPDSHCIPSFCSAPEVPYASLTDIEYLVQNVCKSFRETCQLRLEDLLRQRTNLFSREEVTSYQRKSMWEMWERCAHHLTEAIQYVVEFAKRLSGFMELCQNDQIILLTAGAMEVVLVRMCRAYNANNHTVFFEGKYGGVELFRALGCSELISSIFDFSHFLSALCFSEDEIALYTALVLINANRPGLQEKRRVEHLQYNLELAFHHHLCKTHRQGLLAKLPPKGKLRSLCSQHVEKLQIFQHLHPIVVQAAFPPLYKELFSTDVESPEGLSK
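Stably transfected Drosophila Schneider cells are the test system, with ROR gamma fused to Gal4 and luciferase under UAS control; luminescence is read after 20 hr of 700 uM copper sulfate induction at ambient temperature.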
uPA generation: qHTS for Inhibitors of Cell Surface uPA Generation | Potency, µM (doses to about 38.3 µM), hits mostly inhibitors | cell surface uPA generation assay, qHTS | hit rate 0.31% among 330,000 | AID 540303, 2011; active = well fitted inhibition curve with a large enough effect; inconclusive = small, poorly fitted or top-dose-only effect; inactive = no such curve, though single readings can be large or run the other way; tested in mouse RAW 264.7 cells; note: nearly all actives have a fitted effect of over 55% in size
Of the large screens only hits and unclear results are named; the others gave an inactive call. Most compounds without a hit are left out; they make up all but 5.5% or so of the library. Unless noted, calls come from the whole dose curve; as a rule, active = well fitted curve in the direction sought with a large enough effect; inconclusive = small, poorly fitted or top-dose-only effect, or another doubt; inactive = no such curve, though single readings can be large; an effect the other way counts as inactive or inconclusive.

Cc1ccc(S(=O)(=O)NCC(=O)N/N=C/c2ccccc2O)cc1	Gal4-VP16 FLuc inconclusive, RORg inh 5.62µM
CCN(CC)S(=O)(=O)c1cccc(NC(=O)CNc2cccc(S(=O)(=O)N3CCCC3)c2)c1	Gal4-VP16 FLuc 0.71µM, uPA generation inconclusive
COc1cc2nc3c(c([Si](C)(C)C(C)(C)C)c2cc1OC)Cn1c-3cccc1=O	none (no result: Mito fusion yeast, BCR signal inh, Integrin act MD, uPA generation)
CCOC(=O)c1ccc(NC(=S)NC2CCCC2)cc1	BCR signal inh inconclusive, Gal4-VP16 FLuc inconclusive, RORg inh inconclusive
COc1ccc(-c2nc3ncnn3cc2C)cc1F	Mito fusion yeast inconclusive
O=C(NNC(=S)NC(=O)c1cccc([N+](=O)[O-])c1)c1ccc(Br)cc1	Mito fusion yeast inconclusive, Gal4-VP16 FLuc inconclusive, RORg inh 11.2µM
CN(C(=S)NC(=O)c1ccc(F)cc1)C1CCCCC1	BCR signal inh inconclusive, Gal4-VP16 FLuc 1.1µM, RORg inh 0.89µM
CC(=O)c1ccc(-n2c(SCC(=O)c3c[nH]c4ccccc34)nc3ccccc3c2=O)cc1	RORg inh 1.41µM
CCCc1cc(-c2[nH]ncc2-c2ccc3c(c2)OCCCO3)c(O)cc1OC	BCR signal inh inconclusive, Gal4-VP16 FLuc inconclusive, RORg inh 3.5µM (no result: Integrin act MD, uPA generation)
COc1cc(/C=C/CN2CCN(Cc3ccc(C)o3)C(CCO)C2)ccc1O (stereo not given)	Integrin act MD 14µM (no result: uPA generation)
Cc1ccc(C(C)C)c(OCC(O)CNC2CCCC2)c1 (stereo not given)	RORg inh inconclusive, uPA generation inconclusive
Cc1cc(C)c(N2C(=O)C3C4CC(=O)C(c5ccccc54)C3C2=O)c(C)c1 (stereo not given)	none
Cc1cc(NC(=S)NC(=O)c2ccccc2)ccc1-c1cc2ccccc2oc1=O	BCR signal inh inconclusive, RORg inh 0.4µM
COC(=O)c1ccc(NC(=S)NC2CCCCC2C)cc1 (stereo not given)	Gal4-VP16 FLuc 3.55µM, RORg inh 7.94µM
CC1CCCCC1NC(=O)CCCCCn1c(=S)[nH]c2ccsc2c1=O (stereo not given)	Gal4-VP16 FLuc inconclusive, RORg inh 11µM
O=S(=O)(c1cccs1)N1CCN(CC(O)COc2cc(Cl)ccc2Cl)CC1 (stereo not given)	Mito fusion yeast inconclusive, BCR signal inh inconclusive, Gal4-VP16 FLuc 18µM
COc1ccc2nc3c(c([Si](C)(C)C(C)(C)C)c2c1)Cn1c-3cccc1=O	Gal4-VP16 FLuc 11.2µM, RORg inh 12.6µM (no result: Mito fusion yeast, BCR signal inh, Integrin act MD, uPA generation)
CC1=NN(C(=O)c2nn(C)cc2Br)C(O)(C(F)(F)F)C1 (stereo not given)	BCR signal inh inconclusive, Gal4-VP16 FLuc 11.2µM, RORg inh 3.98µM
COc1ccccc1Nc1nc(N)nc(CSC(=S)N2CC(C)CC(C)C2)n1 (stereo not given)	Mito fusion yeast inconclusive, Gal4-VP16 FLuc 25µM, RORg inh inconclusive
CC(C)CNC(=O)C(=O)NCC1OCCCN1S(=O)(=O)c1ccc2c(c1)OCCO2 (stereo not given)	BCR signal inh inconclusive
Cc1ccc(CSc2nnc(-c3ccncc3)n2C)cc1	none
COc1ccc(NC(=O)COC(=O)CCC2CCCC2)c(OC)c1	none (no result: Mito fusion yeast, Gal4-VP16 FLuc, RORg inh)
CCOC(CN1CCN(CC(C)C(=O)c2ccccc2)CC1)c1ccccc1 (stereo not given)	none (no result: Mito fusion yeast, BCR signal inh, Integrin act MD, uPA generation)
Oc1ccc(Br)cc1-c1n[nH]c(=S)n1Cc1ccccc1	RORg inh 10µM
CCC[n+]1cn(/C(C(=S)Nc2cccc(Cl)c2C)=C(/[O-])c2ccc(OC)c(OC)c2)c2ccccc21	Gal4-VP16 FLuc inconclusive, RORg inh 14µM (no result: uPA generation)
Fc1ccccc1NC(=S)NCCc1cccc(Cl)c1	BCR signal inh inconclusive, Gal4-VP16 FLuc 10µM, RORg inh 7.1µM
O=C(CCl)N1c2ccccc2CCc2ccccc21	BCR signal inh inconclusive, Gal4-VP16 FLuc inconclusive, RORg inh 11.2µM (no result: Integrin act MD, uPA generation)
CC[C@H](C)N	none (no result: Mito fusion yeast, BCR signal inh, Integrin act MD, uPA generation)
Cn1nnc(NC(=O)c2ccccc2F)n1	BCR signal inh inconclusive
Oc1ccccc1Nc1nc(NCc2ccccc2)c2ccccc2n1	BCR signal inh inconclusive, Gal4-VP16 FLuc 22µM, Integrin act MD inconclusive, RORg inh inconclusive (no result: uPA generation)
COc1ccc(NC(=O)NCCCCc2ccccc2)cc1	none
O=C(Nc1cccc(NC(=O)c2ccc(Cl)cc2Cl)c1)c1cccnc1	BCR signal inh inconclusive
